Reference: PubChem BioAssay (NCI)
About 83,000 compounds went through this panel and 20% of them were active in at least one assay; those are over-represented in the sample as a whole.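 A percent growth of 40 corresponds to 60% growth inhibition; 0 means no net growth; -100 means all cells died. Active threshold: below 10.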 Unmarked numbers belong to inactive results. Calls of active or inactive are those of the source.

What was measured:
Assay in all cases: NCI-60 one-dose screen, 48 h (100 = growth as untreated, 0 = no growth, -100 = all killed)
Conditions in all cases: 10 µM unless noted
SK-MEL-2 melanoma = tested on: SK-MEL-2 melanoma
EKVX NSCLC = tested on: EKVX NSCLC
SN12C renal = tested on: SN12C renal
UO-31 renal = tested on: UO-31 renal
TK-10 renal = tested on: TK-10 renal
ACHN renal = tested on: ACHN renal
CAKI-1 renal = tested on: CAKI-1 renal
A498 renal = tested on: A498 renal
CCRF-CEM leukemia = tested on: CCRF-CEM leukemia
MOLT-4 leukemia = tested on: MOLT-4 leukemia
SR leukemia = tested on: SR leukemia
RPMI-8226 leukemia = tested on: RPMI-8226 leukemia
OVCAR-8 ovarian = tested on: OVCAR-8 ovarian
OVCAR-5 ovarian = tested on: OVCAR-5 ovarian
OVCAR-4 ovarian = tested on: OVCAR-4 ovarian
SK-OV-3 ovarian = tested on: SK-OV-3 ovarian
IGROV1 ovarian = tested on: IGROV1 ovarian
OVCAR-3 ovarian = tested on: OVCAR-3 ovarian
HS 578T breast = tested on: HS 578T breast
NCI/ADR-RES ovarian = tested on: NCI/ADR-RES ovarian

Row | SMILES | growth (SK-MEL-2 melanoma) | growth (EKVX NSCLC) | growth (SN12C renal) | growth (UO-31 renal) | growth (TK-10 renal) | growth (ACHN renal) | growth (CAKI-1 renal) | growth (A498 renal) | growth (CCRF-CEM leukemia) | growth (MOLT-4 leukemia) | growth (SR leukemia) | growth (RPMI-8226 leukemia) | growth (OVCAR-8 ovarian) | growth (OVCAR-5 ovarian) | growth (OVCAR-4 ovarian) | growth (SK-OV-3 ovarian) | growth (IGROV1 ovarian) | growth (OVCAR-3 ovarian) | growth (HS 578T breast) | growth (NCI/ADR-RES ovarian)
1 | COc1cc2c(c(OC)c1OC)C(=O)CC(c1cccc(NC(=O)c3ccc(C#N)cc3)c1)O2 (stereo not given) | 69% | 83.8% | 83% | 62.8% | 89.4% | 81.2% | 77.1% | 82.2% | 25.3% | 27% | 41.7% | 30.8% | 40.9% | 101% | 63% | 99.1% | 85.5% | 76.5% | 90.3% | 50.7%
2 | COc1cccc(C(=O)NNc2nc(Cl)nc(Cl)n2)c1 | 96.3% | 98% | 100% | 88.4% | 104% | 101% | 96.1% | 96.6% | 101% | 101% | 101% | 95.7% | 95.4% | 101% | 107% | 102% | 100% | 106% | 95.3% | 104%
3 | Cc1ccc2nc(/C(C#N)=C(/CCCO)NC(Cc3ccccc3)C(=O)OCc3ccccc3)[nH]c(=O)c2c1 (stereo not given) | 96.8% | 95.6% | 103% | 112% | 126% | 107% | 90.2% | 210% | 164% | 112% | 92.3% | 114% | 120% | 89.2% | 125% | 106% | 127% | 110% | 183% | 32.6%
4 | C=C(C)[C@@H]1CCC[C@]2(C(=O)O)CC[C@]3(C)[C@@H](CC[C@@H]4[C@@]5(C)C/C(=C/c6ccncc6)C(=O)C(C)(C)[C@@H]5CC[C@]43C)[C@@H]12 | 48.3% | 24.9% | 25.7% | 19.7% | 52.2% | 26.8% | 31.4% | 57.7% | 0.771% (active) | 6.38% (active) | 3.51% (active) | -9.5% (active) | 24.9% | 47.9% | 28.4% | 78% | 22.6% | 11.5% | 53% | 37.5%
5 | C=C1C(=O)O[C@H]2[C@H]1CC/C(COC(=O)/C=C\C(=O)NCc1ccc(Cn3c(=O)sn(CCCl)c3=O)cc1)=C\CC[C@@]1(C)O[C@@H]21 | 85.8% | 86.2% | 89.9% | 79.9% | 60.9% | 44.2% | 47.9% | 132% | 7.92% (active) | 35.1% | 15.5% | 74.8% | 86.9% | 91% | 96.3% | 115% | 34.8% | 36.2% | 110% | 108%
6 | Cc1ccc2c(-n3nc(C#N)c(C#N)c3N)cc(=O)[nH]c2c1 | 101% | 67.9% | 76.4% | 45.2% | 108% | 83.1% | 82.6% | 105% | 88.6% | 99.3% | 90.5% | 101% | 85.9% | 99.2% | 89% | 74.5% | 64.1% | 91.2% | 107% | 110%
7 | COc1ccccc1N(C(C)=O)C1=C(Cl)C(=O)c2ccccc2C1=O | -38.2% (active) | 10.1% | 16% | 11.4% | -6.2% (active) | -29.5% (active) | 10.6% | 36.2% | -16.9% (active) | 10.9% | -13.9% (active) | -19.2% (active) | 19.1% | 23.1% | 22.4% | 17.6% | 13.8% | -23.3% (active) | 42.7% | 0.618% (active)
8 | C/C(=N\O)[C@@H]1CC[C@]2(CO)CC[C@]3(C)[C@H](CC[C@@H]4[C@@]5(C)CCCNC(C)(C)[C@@H]5CC[C@]43C)[C@@H]12 | 95.2% | 92.7% | 85.4% | 69.3% | 109% | 98.6% | 79.4% | 107% | 58.9% | 33.3% | 12.5% | 53.4% | 91.2% | 88.5% | 77.2% | 105% | 65.2% | 80.3% | 84.3% | 96.6%
9 | COc1ccc(C#Cc2ccc(=O)oc2-c2cc(OC)c(OC)c(OC)c2)cc1O | 61.6% | 79.8% | 58% | 37.9% | 81.8% | 62% | 22.8% | 56.6% | 18.5% | 15.1% | 13.7% | 18.2% | 69.6% | 43% | 69% | 47.2% | 37.5% | -4.92% (active) | 54.5% | 19.6%
10 | OCCNCCNC(Cc1ccc(Cl)cc1)c1ccccc1 (stereo not given) | 86.6% | 88.5% | 92% | 64.5% | 80.8% | 95.9% | 84.3% | 90.1% | 85.4% | 86.4% | 88.5% | 81.3% | 101% | 63.6% | 95.6% | 81% | 87.3% | 94.5% | 91.5% | 92.2%
11 | CCN(CC)c1ccc(CNc2cc(C)nc3ccccc23)cc1 | 84.2% | 42.6% | 75.4% | 40% | 67% | 64.6% | 53.2% | 52.5% | 70% | 86.4% | 50.5% | 41.7% | 63.2% | 73.2% | 52% | 78.3% | 74.8% | 63.7% | 85.6% | 47.7%
12 | CN1CCN(CCCOc2cccc3nc(Nc4ccc(F)c(F)c4)ccc23)CC1 | -49.7% (active) | 34% | 24.4% | -54.3% (active) | -4.13% (active) | -31.4% (active) | -29.1% (active) | 33.6% | -26.9% (active) | -38.4% (active) | 0.217% (active) | -14.5% (active) | 24.5% | -20.9% (active) | 39.3% | 24.2% | -12.4% (active) | 8.36% (active) | 16.8% | 12.1%
13 | O=C(/C=C/c1ccc(Cl)cc1)c1cccc(OCCCOc2cccc(C(=O)/C=C/c3ccc(Cl)cc3)c2)c1 | 107% | 107% | 103% | 86.1% | 95.6% | 99.6% | 95.4% | 94.9% | 92.9% | 93.3% | 32.8% | -8.57% (active) | 99.3% | 113% | 91.7% | 100% | 108% | 95.4% | 106% | 105%
14 | C#Cc1cccc(Nc2nc(C)nc3cc(NC(=O)CCl)ccc23)c1 | -69.8% (active) | -58.8% (active) | -67.8% (active) | -91.8% (active) | -93.9% (active) | -92% (active) | -91% (active) | 48.2% | -12.3% (active) | -20.7% (active) | -40.4% (active) | -47.5% (active) | -15.4% (active) | -84.7% (active) | -42.2% (active) | 8.47% (active) | -56.7% (active) | -88.2% (active) | -11.6% (active) | -22% (active)
15 | O=C(Nc1ccccc1O)c1ccc(CNC(=O)c2ccsc2Nc2ccnc(C(F)(F)F)c2)cc1 | -20.9% (active) | 37.8% | 45.9% | 19.1% | -13.7% (active) | 20.2% | 9.72% (active) | -14.5% (active) | 5.36% (active) | 4.64% (active) | 22% | -1.09% (active) | 18.4% | 44.3% | 47.3% | 49.1% | 31.9% | 21.6% | 4.47% (active) | 8.13% (active)
